# The panel holds about 79,000 compounds, 15% with a hit somewhere; the sample as a whole holds those more often. Values without a mark were called inactive. The source made the active and inactive calls. No stated cut-off is given here; in the data, active means growth inhibition above about 70%; inactive means the rest.
# What was measured:
# [1] = NCI Yeast Anticancer Drug Screen. Data for the rad52 strain (AID 147);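 further: 0% = growth of vehicle-treated control cultures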; conditions: S. cerevisiae rad52 mutant growth inhibition, active compounds read high
# How it was run: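 Inhibition of yeast growth, referenced to vehicle controls, was the measured output for a strain with defective DNA damage repair.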
# [2] = NCI Yeast Anticancer Drug Screen. Data for the wt1 strain (AID 149);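 further: 0% = growth of vehicle-treated wt1 cultures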; conditions: S. cerevisiae wt1 strain (SPY 50644) growth inhibition, active compounds read high
# How it was run: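 Measured: growth of wt1 yeast under compound versus vehicle treatment, reported as inhibition.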
# [3] = NCI Yeast Anticancer Drug Screen. Data for the rad50EPP+ strain (AID 151);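 further: 0% = growth of vehicle-treated control cultures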; conditions: S. cerevisiae rad50 mutant strain, active compounds read high
# How it was run: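 Genetically defined yeast (rad50EPP+, DNA damage repair alteration) is grown with compound, and inhibition of growth is expressed relative to vehicle-treated controls.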
# [4] = NCI Yeast Anticancer Drug Screen. Data for the mgt1 strain (AID 153); conditions: S. cerevisiae mgt1 mutant growth inhibition, active compounds read high
# How it was run: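 In the mgt1 strain, test compounds were added and growth inhibition was determined relative to vehicle-treated controls.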
# [5] = NCI Yeast Anticancer Drug Screen. Data for the rad50 strain (AID 155);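 further: 0% = growth of vehicle-only cultures of the same strain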; conditions: S. cerevisiae rad50 strain growth inhibition, active compounds read high
# How it was run: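 Growth of the mutant yeast was measured after compound exposure and referenced to vehicle-treated cultures.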
# [6] = NCI Yeast Anticancer Drug Screen. Data for the mec2-1 strain (AID 157); conditions: S. cerevisiae mec2-1 strain, active compounds read high
# How it was run: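 Each compound was tested on mec2-1 yeast, a strain altered in DNA damage repair or cell cycle control. Growth inhibition is reported relative to vehicle.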
# [7] = NCI Yeast Anticancer Drug Screen. Data for the rad14 strain (AID 159);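 further: 0% = growth of vehicle-treated control cultures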; conditions: S. cerevisiae rad14 strain growth inhibition, active compounds read high
# How it was run: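 Here, inhibition of yeast growth was measured after compound exposure, using a strain with a genetic defect in DNA damage repair and vehicle-treated cultures as the reference.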
# [8] = NCI Yeast Anticancer Drug Screen. Data for the sgs1 mgt1 strain (AID 161);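 further: 0% = growth of cultures given vehicle only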; conditions: S. cerevisiae sgs1 mgt1 strain, active compounds read high
# How it was run: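 Test agents were incubated with a DNA-repair-mutant yeast strain. Growth was then read and compared against vehicle-treated controls.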
# [9] = NCI Yeast Anticancer Drug Screen. Data for the CLN2oe strain (AID 163);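 further: 0% = growth of vehicle-only control cultures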; conditions: S. cerevisiae CLN2oe strain, active compounds read high
# How it was run: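 First, the altered yeast strain was treated with each compound; second, its growth was measured; finally, inhibition was derived by comparison with vehicle controls.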
# [10] = NCI Yeast Anticancer Drug Screen. Data for the cln2 rad14 strain (AID 165);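 further: 0% = growth equal to vehicle treated cultures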; conditions: S. cerevisiae cln2 rad14 strain, active compounds read high
# How it was run: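 Test compounds were added to cln2 rad14 yeast cultures; inhibition of growth was then determined by comparison with vehicle treatment.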
# [11] = NCI Yeast Anticancer Drug Screen. Data for the bub3 strain (AID 167); conditions: S. cerevisiae bub3 mutant strain, active compounds read high
# How it was run: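 Whole-cell yeast assay. The mutant strain was incubated with compounds, and growth inhibition was determined by comparison with vehicle-treated cells.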
# [12] = NCI Yeast Anticancer Drug Screen. Data for the wt2 strain (AID 169);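 further: 0% = growth of vehicle-treated yeast cultures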; conditions: S. cerevisiae wt2 strain growth inhibition, active compounds read high
# How it was run: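 The panel's yeast strains carry defined changes in DNA repair or cell cycle genes. Each strain is grown with compound, and growth loss is scored relative to vehicle.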
# [13] = NCI Yeast Anticancer Drug Screen. Data for the mlh1 strain (AID 171);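 further: 0% = growth of vehicle-treated control cultures of the same strain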; conditions: S. cerevisiae mlh1 strain growth inhibition, active compounds read high
# How it was run: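 Inhibition values reflect reduced yeast growth in the presence of compound, referenced to vehicle controls, using a strain chosen for its alteration in DNA repair or cell cycle control.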
# [14] = NCI Yeast Anticancer Drug Screen. Data for the mlh1 rad18 strain (AID 175); conditions: S. cerevisiae mlh1 rad18 strain growth inhibition, active compounds read high
# How it was run: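 Inhibition values reflect reduced growth of mutant yeast versus vehicle-treated controls following compound exposure; the mutations affect DNA damage repair.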
# [15] = NCI Yeast Anticancer Drug Screen. Data for the rad18 strain (AID 177); conditions: S. cerevisiae rad18 mutant growth inhibition, active compounds read high
# How it was run: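 Steps: expose repair-mutant yeast to compound; measure growth; express as inhibition relative to vehicle control.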
# [16] = NCI Yeast Anticancer Drug Screen. Data for the sgs1 strain (AID 173);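 further: 0% = growth of vehicle-only control cultures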; conditions: S. cerevisiae sgs1 mutant, active compounds read high
# How it was run: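 Vehicle-treated cultures served as reference for growth inhibition of a yeast strain altered in DNA damage repair or cell cycle control after compound exposure.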
# [17] = at 5.0 µM (retest, dose inferred, filed as 0.5)
# [18] = at 50.0 µM (retest, dose inferred, filed as 5.0)
structure (smiles),measurement,setting,value
[O-][n+]1c2ccc(O)cc2nc2ccc(Cl)cc21,growth inhibition,[1]; at 1.2 µM,5%
same,growth inhibition,[1]; at 3.7 µM,19%
same,growth inhibition,[1]; at 11.0 µM,45%
same,growth inhibition,[1]; at 33.0 µM,75% (active)
same,growth inhibition,[1]; at 100.0 µM,75% (active)
same,growth inhibition,[2]; at 1.2 µM,4%
same,growth inhibition,[2]; at 3.7 µM,9%
same,growth inhibition,[2]; at 11.0 µM,23%
same,growth inhibition,[2]; at 33.0 µM,34%
same,growth inhibition,[2]; at 100.0 µM,53%
same,growth inhibition,[3]; at 1.2 µM,5%
same,growth inhibition,[3]; at 3.7 µM,16%
same,growth inhibition,[3]; at 11.0 µM,37%
same,growth inhibition,[3]; at 33.0 µM,57%
same,growth inhibition,[3]; at 100.0 µM,56%
same,growth inhibition,[4]; at 1.2 µM,8%
same,growth inhibition,[4]; at 3.7 µM,22%
same,growth inhibition,[4]; at 11.0 µM,34%
same,growth inhibition,[4]; at 33.0 µM,65%
same,growth inhibition,[4]; at 100.0 µM,81% (active)
same,growth inhibition,[5]; at 1.2 µM,6%
same,growth inhibition,[5]; at 3.7 µM,24%
same,growth inhibition,[5]; [17],-5%
same,growth inhibition,[5]; at 11.0 µM,51%
same,growth inhibition,[5]; at 33.0 µM,81% (active)
same,growth inhibition,[5]; [18],17%
same,growth inhibition,[5]; at 50.0 µM,81.9% (active)
same,growth inhibition,[5]; at 100.0 µM,84% (active)
same,growth inhibition,[6]; at 1.2 µM,0%
same,growth inhibition,[6]; at 3.7 µM,9%
same,growth inhibition,[6]; [17],5%
same,growth inhibition,[6]; at 11.0 µM,25%
same,growth inhibition,[6]; at 33.0 µM,41%
same,growth inhibition,[6]; [18],-13%
same,growth inhibition,[6]; at 50.0 µM,75% (active)
same,growth inhibition,[6]; at 100.0 µM,51%
same,growth inhibition,[7]; at 1.2 µM,0%
same,growth inhibition,[7]; at 3.7 µM,8%
same,growth inhibition,[7]; at 11.0 µM,30%
same,growth inhibition,[7]; at 33.0 µM,58%
same,growth inhibition,[7]; at 100.0 µM,73% (active)
same,growth inhibition,[8]; [17],-12%
same,growth inhibition,[8]; [18],-1%
same,growth inhibition,[8]; at 50.0 µM,67%
same,growth inhibition,[9]; at 1.2 µM,0%
same,growth inhibition,[9]; at 3.7 µM,9%
same,growth inhibition,[9]; at 11.0 µM,20%
same,growth inhibition,[9]; at 33.0 µM,34%
same,growth inhibition,[9]; at 100.0 µM,49%
same,growth inhibition,[10]; [17],-4%
same,growth inhibition,[10]; [18],9%
same,growth inhibition,[10]; at 50.0 µM,43.1%
same,growth inhibition,[11]; at 1.2 µM,5%
same,growth inhibition,[11]; at 3.7 µM,2%
same,growth inhibition,[11]; [17],-7%
same,growth inhibition,[11]; at 11.0 µM,23%
same,growth inhibition,[11]; at 33.0 µM,41%
same,growth inhibition,[11]; [18],11%
same,growth inhibition,[11]; at 50.0 µM,78.8% (active)
same,growth inhibition,[11]; at 100.0 µM,59%
same,growth inhibition,[12]; at 1.2 µM,5%
same,growth inhibition,[12]; at 3.7 µM,11%
same,growth inhibition,[12]; at 11.0 µM,26%
same,growth inhibition,[12]; at 33.0 µM,46%
same,growth inhibition,[12]; at 100.0 µM,61%
same,growth inhibition,[13]; at 1.2 µM,4%
same,growth inhibition,[13]; at 3.7 µM,10%
same,growth inhibition,[13]; at 11.0 µM,28%
same,growth inhibition,[13]; at 33.0 µM,62%
same,growth inhibition,[13]; at 100.0 µM,78% (active)
same,growth inhibition,[14]; [17],-24%
same,growth inhibition,[14]; [18],53%
same,growth inhibition,[14]; at 50.0 µM,86.8% (active)
same,growth inhibition,[15]; at 1.2 µM,7%
same,growth inhibition,[15]; at 3.7 µM,23%
same,growth inhibition,[15]; at 11.0 µM,47%
same,growth inhibition,[15]; at 33.0 µM,79% (active)
same,growth inhibition,[15]; at 100.0 µM,82% (active)
CN(CCc1ccccn1)c1ccc2c(c1)Cc1ccccc1-2,growth inhibition,[1]; at 1.2 µM,1%
same,growth inhibition,[1]; at 3.7 µM,11%
same,growth inhibition,[1]; at 11.0 µM,54%
same,growth inhibition,[1]; at 33.0 µM,45%
same,growth inhibition,[1]; at 100.0 µM,53%
same,growth inhibition,[2]; at 1.2 µM,1%
same,growth inhibition,[2]; at 3.7 µM,7%
same,growth inhibition,[2]; at 11.0 µM,6%
same,growth inhibition,[2]; at 33.0 µM,5%
same,growth inhibition,[2]; at 100.0 µM,2%
same,growth inhibition,[3]; at 1.2 µM,29%
same,growth inhibition,[3]; at 3.7 µM,68%
same,growth inhibition,[3]; at 11.0 µM,91% (active)
same,growth inhibition,[3]; at 33.0 µM,89% (active)
same,growth inhibition,[3]; at 100.0 µM,88% (active)
same,growth inhibition,[4]; at 1.2 µM,-3%
same,growth inhibition,[4]; at 3.7 µM,-4%
same,growth inhibition,[4]; at 11.0 µM,1%
same,growth inhibition,[4]; at 33.0 µM,3%
same,growth inhibition,[4]; at 100.0 µM,19%
same,growth inhibition,[5]; at 1.2 µM,4%
same,growth inhibition,[5]; at 3.7 µM,26%
same,growth inhibition,[5]; [17],20%
same,growth inhibition,[5]; at 11.0 µM,69%
same,growth inhibition,[5]; at 33.0 µM,68%
same,growth inhibition,[5]; [18],57%
same,growth inhibition,[5]; at 50.0 µM,90.2% (active)
same,growth inhibition,[5]; at 100.0 µM,67%
same,growth inhibition,[6]; at 1.2 µM,-1%
same,growth inhibition,[6]; at 3.7 µM,8%
same,growth inhibition,[6]; [17],5%
same,growth inhibition,[6]; at 11.0 µM,26%
same,growth inhibition,[6]; at 33.0 µM,20%
same,growth inhibition,[6]; [18],1%
same,growth inhibition,[6]; at 50.0 µM,4.05%
same,growth inhibition,[6]; at 100.0 µM,20%
same,growth inhibition,[7]; at 1.2 µM,1%
same,growth inhibition,[7]; at 3.7 µM,10%
same,growth inhibition,[7]; at 11.0 µM,38%
same,growth inhibition,[7]; at 33.0 µM,37%
same,growth inhibition,[7]; at 100.0 µM,56%
same,growth inhibition,[8]; [17],9%
same,growth inhibition,[8]; [18],82% (active)
same,growth inhibition,[8]; at 50.0 µM,83.3% (active)
same,growth inhibition,[9]; at 1.2 µM,-5%
same,growth inhibition,[9]; at 3.7 µM,-16%
same,growth inhibition,[9]; at 11.0 µM,-11%
same,growth inhibition,[9]; at 33.0 µM,-16%
same,growth inhibition,[9]; at 100.0 µM,-5%
same,growth inhibition,[10]; [17],0%
same,growth inhibition,[10]; [18],10%
same,growth inhibition,[10]; at 50.0 µM,-2.25%
same,growth inhibition,[11]; at 1.2 µM,0%
same,growth inhibition,[11]; at 3.7 µM,-4%
same,growth inhibition,[11]; [17],-12%
same,growth inhibition,[11]; at 11.0 µM,13%
same,growth inhibition,[11]; at 33.0 µM,21%
same,growth inhibition,[11]; [18],30%
same,growth inhibition,[11]; at 50.0 µM,18.4%
same,growth inhibition,[11]; at 100.0 µM,20%
same,growth inhibition,[12]; at 1.2 µM,-1%
same,growth inhibition,[12]; at 3.7 µM,-2%
same,growth inhibition,[12]; at 11.0 µM,5%
same,growth inhibition,[12]; at 33.0 µM,4%
same,growth inhibition,[12]; at 100.0 µM,26%
same,growth inhibition,[13]; at 1.2 µM,0%
same,growth inhibition,[13]; at 3.7 µM,3%
same,growth inhibition,[13]; at 11.0 µM,17%
same,growth inhibition,[13]; at 33.0 µM,15%
same,growth inhibition,[13]; at 100.0 µM,31%
same,growth inhibition,[16]; at 1.2 µM,26%
same,growth inhibition,[16]; at 3.7 µM,71% (active)
same,growth inhibition,[16]; at 11.0 µM,88% (active)
same,growth inhibition,[16]; at 33.0 µM,87% (active)
same,growth inhibition,[16]; at 100.0 µM,88% (active)
same,growth inhibition,[14]; [17],20%
same,growth inhibition,[14]; [18],72% (active)
same,growth inhibition,[14]; at 50.0 µM,77.4% (active)
same,growth inhibition,[15]; at 1.2 µM,46%
same,growth inhibition,[15]; at 3.7 µM,89% (active)
same,growth inhibition,[15]; at 11.0 µM,95% (active)
same,growth inhibition,[15]; at 33.0 µM,94% (active)
same,growth inhibition,[15]; at 100.0 µM,94% (active)

# — PubChem BioAssay (NCI)
